Drawing on PubChem BioAssay (EPA / NIEHS), this text covers outcome and AC50 for four compounds.

What all share (conditions): mRNA level, 48 h; actives raise or lower the signal
Read-out in assay [1]: Cytochrome P450 (CYP2B6), CYP2B6 (gene 1555)
The experiment in a line: LTEA_HepaRG_CYP2B6: Life Technologies and Expression Analysis (LTEA) Assay for Cytochrome P450 (CYP2B6) using HepaRG (AID 2283481). Summed up:
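Using 48 h treatment of HepaRG cells in serum-free induction medium, concentrations spanned half-log steps from 100 uM in 0.5% DMSO vehicle. CYP2B6 mRNA induction or loss is scored by qRT-PCR against DMSO.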

Read-out in assay [2]: Cytochrome P450 2C19 (Homo sapiens) (UniProt P33261)
The experiment in a line: LTEA_HepaRG_CYP2C19: Life Technologies and Expression Analysis (LTEA) Assay for CYP2C19 using HepaRG (AID 2283482). The method, boiled down: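 Human HepaRG liver cells received test chemicals for 48 h (highest 100 uM, half-log dilutions in 0.5% DMSO). CYP2C19 mRNA induction or loss is read by multiplexed qRT-PCR and fitted in both directions versus vehicle.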

Read-out in assay [3]: CYP2C8 (gene 1558)
The experiment in a line: LTEA_HepaRG_CYP2C8: Life Technologies and Expression Analysis (LTEA) Assay for CYP2C8 using HepaRG (AID 2283483). The method, boiled down:
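CYP2C8 expression measured by TaqMan qRT-PCR and normalized to three housekeeping genes. HepaRG cultures were treated for 48 h with an eight-point half-log series topping at 100 uM, vehicle 0.5% DMSO, duplicates; fitted both directions against DMSO.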

Read-out in assay [4]: CYP2C9 (gene 1559)
In words: LTEA_HepaRG_CYP2C9: Life Technologies and Expression Analysis (LTEA) Assay for CYP2C9 using HepaRG (AID 2283484). Summed up:
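CYP2C9 transcript level, quantified by TaqMan qRT-PCR against three housekeeping genes, was fitted bidirectionally relative to 0.5% DMSO. HepaRG cultures were treated 48 h, in duplicate, at eight half-log concentrations topping at 100 uM.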

Read-out in assay [5]: CYP2E1 (gene 1571)
In words: LTEA_HepaRG_CYP2E1: Life Technologies and Expression Analysis (LTEA) Assay for CYP2E1 using HepaRG (AID 2283485). The method, boiled down: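 Assay uses 48 h exposure of HepaRG hepatic cells, eight concentrations to 100 uM. Expression of CYP2E1 is quantified by TaqMan qRT-PCR with ACTB, GAPDH and POLR2A normalization; curves fitted in both directions relative to vehicle.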

Read-out in assay [6]: CYP4A11 (gene 1579)
The experiment in a line: LTEA_HepaRG_CYP4A11: Life Technologies and Expression Analysis (LTEA) Assay for CYP4A11 using HepaRG (AID 2283486). The method, boiled down:
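Readout is CYP4A11 mRNA induction or suppression (qRT-PCR, ACTB/GAPDH/POLR2A normalization) in human HepaRG cells after 48 h chemical treatment, concentrations to 100 uM in 0.5% DMSO, fitted bidirectionally against vehicle.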

Read-out in assay [7]: Cytochrome P450 3A4 (Homo sapiens) (UniProt P08684)
In words: LTEA_HepaRG_CYP3A4: Life Technologies and Expression Analysis (LTEA) Assay for CYP3A4 using HepaRG (AID 2283487). Summed up: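 Differentiated HepaRG cells in serum-free induction medium exposed in duplicate for 48 h to 8 half-log concentrations up to 100 uM in 0.5% DMSO. CYP3A4 mRNA measured by qRT-PCR normalized to ACTB, GAPDH and POLR2A; bidirectional fit versus DMSO.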

Read-out in assay [8]: DNA damage-inducible transcript 3 (DDIT3), DDIT3 (gene 1649)
The experiment in a line: LTEA_HepaRG_DDIT3: Life Technologies and Expression Analysis (LTEA) Assay for DNA damage-inducible transcript 3 (DDIT3) using HepaRG (AID 2283488). The method, boiled down:
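Eight-point concentration-response (100 uM highest, half-log dilutions) in HepaRG, 48 h, duplicate wells. Endpoint: qRT-PCR mRNA, normalized (ACTB, GAPDH, POLR2A), bidirectional fitting with DMSO as baseline.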

Read-out in assay [9]: Pro-epidermal growth factor (Homo sapiens) (UniProt P01133)
The experiment in a line: LTEA_HepaRG_EGF: Life Technologies and Expression Analysis (LTEA) Assay for Epidermal growth factor (EGF) using HepaRG (AID 2283489). Summed up:
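EGF expression changes in human HepaRG cells are scored by bidirectional fitting relative to 0.5% DMSO controls. Chemicals are tested at eight half-log concentrations up to 100 uM for 48 h in serum-free induction medium.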

Read-out in assay [10]: Early growth response protein 1 (EGR1) transcription factor, EGR1 (gene 1958)
In words: LTEA_HepaRG_EGR1: Life Technologies and Expression Analysis (LTEA) Assay for Early growth response protein 1 (EGR1) transcription factor using HepaRG (AID 2283490). The method, boiled down:
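EGR1 transcript levels quantified by qRT-PCR (Fluidigm arrays) against three housekeeping genes after 48 h chemical exposure of HepaRG cells. Eight-point half-log series topping at 100 uM, 0.5% DMSO vehicle, analyzed for gain or loss.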

Read-out in assay [11]: Cytochrome P450 3A7 (Homo sapiens) (UniProt P24462)
The experiment in a line: LTEA_HepaRG_CYP3A7: Life Technologies and Expression Analysis (LTEA) Assay for CYP3A7 using HepaRG (AID 2283492). The method, boiled down:
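Cells were thawed, plated, cultured 48 h, then treated for a further 48 h with chemicals (eight-point half-log series from 100 uM, 0.5% DMSO). RNA was isolated and CYP3A7 expression quantified by qRT-PCR normalised to ACTB, GAPDH and POLR2A.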

Read-out in assay [12]: CYP3A5 (gene 1577)
The experiment in a line: LTEA_HepaRG_CYP3A5: Life Technologies and Expression Analysis (LTEA) Assay for CYP3A5 using HepaRG (AID 2283493). Summed up:
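Readout was CYP3A5 mRNA by qRT-PCR. HepaRG cultures were exposed for 48 h in serum-free induction medium to chemicals at up to 100 uM, and responses were fitted in both directions relative to DMSO vehicle.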

Read-out in assay [13]: Fatty Acid-Binding Protein 1 (FABP1), FABP1 (gene 2168)
The experiment in a line: LTEA_HepaRG_FABP1: Life Technologies and Expression Analysis (LTEA) Assay for Fatty Acid-Binding Protein 1 (FABP1) using HepaRG (AID 2283494). The method, boiled down:
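FABP1 expression by TaqMan qRT-PCR, normalised to three housekeeping genes, in HepaRG cells after 48 h chemical treatment. Eight-point half-log series topping at 100 uM in 0.5% DMSO, duplicates; gain or loss fitted relative to vehicle.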

Read-out in assay [14]: Cytochrome P450 4A22 (Homo sapiens) (UniProt Q5TCH4)
In words: LTEA_HepaRG_CYP4A22: Life Technologies and Expression Analysis (LTEA) Assay for Cytochrome P450 4A22 (CYP4A22) using HepaRG (AID 2283495). The method, boiled down: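 Cryopreserved HepaRG cells, plated and cultured 48 h, then switched to serum-free induction medium and treated 48 h (duplicates, up to 100 uM, half-log steps, 0.5% DMSO). Expression change of CYP4A22 was fitted bidirectionally against vehicle.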

Read-out in assay [15]: Cytochrome P450 7A1 (Homo sapiens) (UniProt P22680)
The experiment in a line: LTEA_HepaRG_CYP7A1: Life Technologies and Expression Analysis (LTEA) Assay for Cytochrome P450 7A1 (CYP7A1) using HepaRG (AID 2283496). Summed up:
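Using 0.5% DMSO as vehicle and baseline, chemicals were tested in duplicate over an 8-point range from 100 uM on HepaRG cells for 48 h; qRT-PCR signals were normalised to ACTB, GAPDH and POLR2A.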

Read-out in assay [16]: Glutathione S-Transferase (GSTA2), GSTA2 (gene 2939)
In words: LTEA_HepaRG_GSTA2: Life Technologies and Expression Analysis (LTEA) Assay for Glutathione S-Transferase (GSTA2) using HepaRG (AID 2283497). The method, boiled down: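 GSTA2 transcript levels came from Fluidigm TaqMan qRT-PCR normalized to three housekeeping genes, fitted in both directions against DMSO. HepaRG cultures received chemicals for 48 h in serum-free induction medium (0.5% DMSO), 8 half-log concentrations up to 100 uM, duplicate.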

Read-out in assay [17]: Glutamate-cysteine ligase catalytic (GCLC), GCLC (gene 2729)
In words: LTEA_HepaRG_GCLC: Life Technologies and Expression Analysis (LTEA) Assay for Glutamate-cysteine ligase catalytic (GCLC) using HepaRG (AID 2283498). Summed up: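 Expression by TaqMan qRT-PCR, normalized to three housekeeping genes (ACTB, GAPDH, POLR2A), with up- or down-regulation fitted against DMSO. HepaRG cells dosed in duplicate for 48 h with 8 half-log concentrations up to 100 uM, vehicle 0.5% DMSO.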

Read-out in assay [18]: growth arrest and DNA damage 45 (GADD45G), GADD45G (gene 10912)
The experiment in a line: LTEA_HepaRG_GADD45G: Life Technologies and Expression Analysis (LTEA) Assay for growth arrest and DNA damage 45 (GADD45G) using HepaRG (AID 2283499). Summed up: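 Human hepatic HepaRG line treated 48 h with chemicals (eight concentrations, half-log steps from 100 uM); transcript induction or repression of GADD45G scored by qRT-PCR versus DMSO vehicle.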

Read-out in assay [19]: Glutamate-cysteine ligase regulatory (GCLM), GCLM (gene 2730)
The experiment in a line: LTEA_HepaRG_GCLM: Life Technologies and Expression Analysis (LTEA) Assay for Glutamate-cysteine ligase regulatory (GCLM) using HepaRG (AID 2283500). The method, boiled down: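 In this multiplexed HepaRG gene-expression assay, GCLM mRNA change after 48 h treatment (8 concentrations, max 100 uM) was scored against DMSO by bidirectional curve fitting.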

Each structure is given as a SMILES string. Active and inactive are the calls of the source. Rule for the calls: active = hit-call score of the fitted dose curve at least 0.9, where 1 is the maximum; inactive = score below 0.9.

Cytochrome P450 2C19 (Homo sapiens), sequence (P33261 whole entry, looked up): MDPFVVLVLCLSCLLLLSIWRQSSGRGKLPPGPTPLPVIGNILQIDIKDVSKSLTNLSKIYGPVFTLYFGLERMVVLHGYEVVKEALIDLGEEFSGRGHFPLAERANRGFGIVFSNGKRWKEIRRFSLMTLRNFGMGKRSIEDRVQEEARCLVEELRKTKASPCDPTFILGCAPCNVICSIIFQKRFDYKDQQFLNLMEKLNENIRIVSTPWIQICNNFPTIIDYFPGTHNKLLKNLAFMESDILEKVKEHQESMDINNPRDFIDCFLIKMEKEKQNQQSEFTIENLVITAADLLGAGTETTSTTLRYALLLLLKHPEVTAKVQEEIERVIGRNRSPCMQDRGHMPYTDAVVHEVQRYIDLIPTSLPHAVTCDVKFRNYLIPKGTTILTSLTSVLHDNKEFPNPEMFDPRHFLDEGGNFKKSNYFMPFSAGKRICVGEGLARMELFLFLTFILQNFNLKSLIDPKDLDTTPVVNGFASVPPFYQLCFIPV
Cytochrome P450 3A4 (Homo sapiens), sequence (P08684 whole entry, looked up): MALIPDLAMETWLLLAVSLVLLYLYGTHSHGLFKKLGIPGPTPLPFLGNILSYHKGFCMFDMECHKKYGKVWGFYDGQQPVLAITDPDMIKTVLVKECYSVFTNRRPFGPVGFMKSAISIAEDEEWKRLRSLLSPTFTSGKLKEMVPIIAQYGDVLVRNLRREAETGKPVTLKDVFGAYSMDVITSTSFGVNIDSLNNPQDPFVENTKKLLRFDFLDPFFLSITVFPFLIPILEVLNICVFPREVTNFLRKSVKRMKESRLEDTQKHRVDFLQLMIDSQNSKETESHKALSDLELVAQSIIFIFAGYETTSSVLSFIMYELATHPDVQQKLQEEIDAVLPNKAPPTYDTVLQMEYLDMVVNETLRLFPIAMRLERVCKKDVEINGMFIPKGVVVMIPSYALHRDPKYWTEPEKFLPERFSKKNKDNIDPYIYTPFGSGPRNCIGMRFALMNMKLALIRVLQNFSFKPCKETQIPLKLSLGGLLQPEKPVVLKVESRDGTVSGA
Cytochrome P450 3A7 (Homo sapiens), sequence (P24462 whole entry, looked up): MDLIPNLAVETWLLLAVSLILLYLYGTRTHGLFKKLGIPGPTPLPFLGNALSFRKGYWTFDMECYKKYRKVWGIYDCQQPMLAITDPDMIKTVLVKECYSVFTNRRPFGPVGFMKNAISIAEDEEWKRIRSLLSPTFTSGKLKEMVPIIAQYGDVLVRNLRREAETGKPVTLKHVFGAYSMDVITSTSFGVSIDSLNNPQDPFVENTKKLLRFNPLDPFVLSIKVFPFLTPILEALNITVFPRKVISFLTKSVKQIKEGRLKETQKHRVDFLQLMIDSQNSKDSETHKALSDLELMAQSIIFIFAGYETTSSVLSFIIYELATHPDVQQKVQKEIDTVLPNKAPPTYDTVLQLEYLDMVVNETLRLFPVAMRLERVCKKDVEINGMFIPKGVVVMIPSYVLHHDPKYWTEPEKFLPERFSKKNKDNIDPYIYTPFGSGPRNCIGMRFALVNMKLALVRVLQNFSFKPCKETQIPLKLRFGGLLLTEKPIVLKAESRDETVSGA

A word on the AC50: it is the midpoint of the concentration-response curve, whichever way the signal moves. For the compound `[Cl-].[Cl-].[Hg+2]`, the compound was called inactive in [1], in [2], in [3], in assay [4], in assay [5] and in assay [6]. The result in assay [7], in assay [8], in assay [9], in assay [10], in assay [11] and in assay [12] was inactive. Also, the result in assay [13], in assay [14], in assay [15], in assay [16], in assay [17] and in assay [19] was inactive. The AC50 in [18] is 24.1 µM (active).
Take `Cc1cccc(N)c1N`: the result in assay [1], in assay [2], in assay [7], in [8], in assay [9] and in [10] was inactive. For the same compound, the result in [11] and in assay [17] was inactive. The AC50 in assay [3] was 50 µM (active); in assay [4], 50 µM (active); in assay [5] it was 58.1 µM (active); in assay [6], 86.1 µM (active); in assay [12], 11.1 µM (active); in assay [13], 62.6 µM (active). The AC50 in assay [14] is 50 µM (active); in assay [15], 46 µM (active); in assay [16], 50 µM (active); in assay [18], 50 µM (active).
With `Nc1cc(Cl)cc(C(=O)O)c1Cl`, the outcome in assay [1], in assay [2], in [3], in [4], in [5] and in assay [7] was inactive. For the same compound, the call in [8], in [9], in [10], in assay [11], in assay [12] and in assay [13] was inactive. For the same compound, the result in assay [14], in assay [15], in assay [16], in [17], in assay [18] and in assay [19] was inactive. The AC50 in assay [6] was 50 µM (active).
Turning to `Clc1ccccc1Cl`, the call in [1], in assay [2], in assay [3], in assay [4], in assay [5] and in assay [6] was inactive. The compound was classed as inactive in [7], in assay [8], in assay [9], in [10], in assay [11] and in [12]. For the same compound, the compound was called inactive in assay [13], in assay [14], in assay [15], in [16], in [17] and in assay [18]. Besides, the call in assay [19] was inactive.
